# PubChem BioAssay (NCATS)
# Several values for one entry are separate records, joined by “and”; a condition that tells them apart may be missing. Identical values can stand only once. Results filed as inconclusive are left out. A call without a number means that no potency is given here. More than one record can exist for a structure, and the calls need not agree. Activity calls are given as the source filed them. Unless noted, the call rests on the fitted dose curve; in most records, active means well fitted curve in the direction sought with a large enough effect; inconclusive means small, poorly fitted or top-dose-only effect, or another doubt; inactive means no such curve, though single readings can be large; an effect the other way counts as inactive or inconclusive.
# What was measured:
# [1] = AP1 Signaling Pathway (AID 357; active means well fitted curve in either direction with a large enough effect, not every such curve was filed as active); conditions: ME-180 AP-1-bla reporter, EGF-induced, beta-lactamase ratio, 5 h; at 38 µM (top of the series)
# How it was run: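 In this screen, ME-180 cells in Opti-MEM with 0.5% dialyzed FBS received EC50 EGF and compound titrations for 5 h. AP-1 reporter beta-lactamase was detected via CCF4 ratio, giving AC50 for positive and negative modulators.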
# [2] = biological target: Cytochrome P450 1A2 (Homo sapiens) (UniProt P05177); assay: p450-cyp1a2 (AID 410; calls by dose curve; further: potency means the concentration at half of the fitted maximal effect); conditions: recombinant CYP1A2, luciferin-ME demethylation, luminescence; series mostly up to 57 µM
# Cytochrome P450 1A2 (Homo sapiens), sequence (P05177 whole entry, looked up): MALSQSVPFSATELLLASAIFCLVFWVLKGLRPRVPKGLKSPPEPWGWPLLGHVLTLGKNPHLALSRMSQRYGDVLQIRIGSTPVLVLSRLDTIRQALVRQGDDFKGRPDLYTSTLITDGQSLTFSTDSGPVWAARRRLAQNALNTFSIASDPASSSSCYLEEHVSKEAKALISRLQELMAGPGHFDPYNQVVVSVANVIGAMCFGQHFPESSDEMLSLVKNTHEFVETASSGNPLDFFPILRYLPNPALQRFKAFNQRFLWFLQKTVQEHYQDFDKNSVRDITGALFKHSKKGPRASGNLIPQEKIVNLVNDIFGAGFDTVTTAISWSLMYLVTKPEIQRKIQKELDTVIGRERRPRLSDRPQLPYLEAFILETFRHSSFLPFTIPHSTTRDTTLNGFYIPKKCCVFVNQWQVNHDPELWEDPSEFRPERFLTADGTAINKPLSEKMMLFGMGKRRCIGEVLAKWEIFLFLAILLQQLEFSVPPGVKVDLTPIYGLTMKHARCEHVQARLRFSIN
# How it was run: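 Read-out is luminescence from luciferin produced by CYP1A2 demethylation of Luciferin-ME (100uM, at Km). Detection reagent stopped the 60 min NADPH-dependent reaction; signals were normalized to 57 uM furafylline.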
# [3] = NFAT Signaling Pathway (AID 444; active means well fitted curve in either direction with a large enough effect, not every such curve was filed as active;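 further: carbachol stimulus at about its EC50 of 1 µM final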); conditions: Jurkat NFAT-bla M1, carbachol, beta-lactamase ratio, 5 h; at 38 µM (top of the series)
# How it was run: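 Jurkat cells with NFAT-driven β-lactamase reporter and co-expressed M1 receptor, stimulated with carbachol (final 1 uM, ~EC50), compound titration, 5 h at 37 °C. CCF4 loaded 1 h at RT; 460/530 nm ratio gave %activity and AC50.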
# [4] = Stat Signaling Pathway (AID 446; active means well fitted curve in either direction with a large enough effect, not every such curve was filed as active;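 further: ME-180 cervical cancer cells given 40 pM IL-6 alongside compound; SIE-controlled beta-lactamase reporter measured as 460/530 nm FRET emission ratio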); conditions: ME-180 (cervical carcinoma) SIE beta-lactamase reporter, IL-6 stimulated, 5 h; at 38 µM (top of the series)
# How it was run: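 Overnight-plated ME-180 cells bearing a STAT Inducible Element beta-lactamase reporter; 5 h co-exposure to compound and 40 pM IL-6; values normalized to 300 pM IL-6 and 125 nM JAK inhibitor controls.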
# [5] = biological target: Glucocorticoid receptor (Homo sapiens) (UniProt P04150); assay: GR-GFP Redistribution (AID 450;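 active means compounds whose dose series gives a full or clear partial fitted curve of increased nuclear translocation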; further: potency means the concentration at half of the fitted maximal effect); conditions: U2OS GR-GFP nuclear translocation, laser cytometry, 2 h
# Glucocorticoid receptor (Homo sapiens), sequence (P04150 whole entry, looked up, the tested form may be a part): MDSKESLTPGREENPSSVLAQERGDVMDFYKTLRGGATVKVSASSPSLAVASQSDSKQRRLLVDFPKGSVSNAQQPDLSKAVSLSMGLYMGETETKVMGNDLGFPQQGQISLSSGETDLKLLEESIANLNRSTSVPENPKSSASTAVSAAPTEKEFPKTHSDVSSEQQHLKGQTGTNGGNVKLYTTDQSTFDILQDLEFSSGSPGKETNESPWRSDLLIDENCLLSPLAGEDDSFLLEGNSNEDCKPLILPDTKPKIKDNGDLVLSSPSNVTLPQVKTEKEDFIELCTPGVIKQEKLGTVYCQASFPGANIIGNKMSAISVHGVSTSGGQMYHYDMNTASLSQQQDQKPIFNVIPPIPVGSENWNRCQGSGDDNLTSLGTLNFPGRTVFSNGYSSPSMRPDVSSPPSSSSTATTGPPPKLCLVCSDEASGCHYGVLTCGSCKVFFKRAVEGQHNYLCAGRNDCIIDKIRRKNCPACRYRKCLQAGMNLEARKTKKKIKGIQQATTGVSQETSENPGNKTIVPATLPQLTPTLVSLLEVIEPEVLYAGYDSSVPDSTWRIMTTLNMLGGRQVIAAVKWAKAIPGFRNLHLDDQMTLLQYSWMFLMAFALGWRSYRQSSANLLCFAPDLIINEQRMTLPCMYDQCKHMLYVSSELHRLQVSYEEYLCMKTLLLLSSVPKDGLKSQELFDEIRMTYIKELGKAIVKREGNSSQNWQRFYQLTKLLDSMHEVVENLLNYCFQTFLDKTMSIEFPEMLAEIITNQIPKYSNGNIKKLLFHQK
# [6] = biological target: Glucocorticoid receptor (Homo sapiens) (UniProt P04150); assay: GR-EFC Redistribution (AID 451; calls by dose curve; further: potency means the concentration at half of the fitted maximal effect); conditions: CHO-K1 GR-EFC translocation, beta-gal luminescence, 2 h
# How it was run: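 CHO-K1 cells expressing nuclear EA and GR-ED fragments of b-gal; compounds titrated up to 46 uM final, 2 h at 37 C. GR nuclear translocation read as complemented b-gal luminescence after 1 h RT detection.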
# [7] = biological target: Mitogen-activated protein kinase 10 (Mus musculus) (UniProt Q61831); assay: JNK3 AlphaScreen Assay (AID 530; active means well fitted curve in either direction with a large enough effect, not every such curve was filed as active;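 further: kinase came from lysate of stimulated human HepG2 cells; signal reports phosphorylation of biotinylated GST-cJun 1-79 at Ser73 with 10 µM ATP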); conditions: JNK3 lysate, c-Jun phosphorylation; series mostly up to 57.1 µM
# How it was run: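 HepG2 lysate (IL-1b/TNFa pre-activated) + biotin-GST-cJun 1-79 + anti-pSer73 cJun; cpd titration, 15 min RT; ATP 10 uM start; Tris pH 7.6, MgCl2, DTT, vanadate; beads in EDTA buffer; AlphaScreen.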
# [8] = biological target: 3',5'-cyclic-AMP phosphodiesterase 4B (Homo sapiens) (UniProt Q07343); assay: qHTS Assay for Inhibitors of PDE-IV (AID 607; active means well fitted activation curve with a large enough effect in the main read-out, with a control signal flat, not every such curve was filed as active); conditions: HEK293 ACTOne CNG channel cells, membrane potential fluorescence; series mostly up to 22.9 µM
# 3',5'-cyclic-AMP phosphodiesterase 4B (Homo sapiens), sequence (Q07343 whole entry, looked up): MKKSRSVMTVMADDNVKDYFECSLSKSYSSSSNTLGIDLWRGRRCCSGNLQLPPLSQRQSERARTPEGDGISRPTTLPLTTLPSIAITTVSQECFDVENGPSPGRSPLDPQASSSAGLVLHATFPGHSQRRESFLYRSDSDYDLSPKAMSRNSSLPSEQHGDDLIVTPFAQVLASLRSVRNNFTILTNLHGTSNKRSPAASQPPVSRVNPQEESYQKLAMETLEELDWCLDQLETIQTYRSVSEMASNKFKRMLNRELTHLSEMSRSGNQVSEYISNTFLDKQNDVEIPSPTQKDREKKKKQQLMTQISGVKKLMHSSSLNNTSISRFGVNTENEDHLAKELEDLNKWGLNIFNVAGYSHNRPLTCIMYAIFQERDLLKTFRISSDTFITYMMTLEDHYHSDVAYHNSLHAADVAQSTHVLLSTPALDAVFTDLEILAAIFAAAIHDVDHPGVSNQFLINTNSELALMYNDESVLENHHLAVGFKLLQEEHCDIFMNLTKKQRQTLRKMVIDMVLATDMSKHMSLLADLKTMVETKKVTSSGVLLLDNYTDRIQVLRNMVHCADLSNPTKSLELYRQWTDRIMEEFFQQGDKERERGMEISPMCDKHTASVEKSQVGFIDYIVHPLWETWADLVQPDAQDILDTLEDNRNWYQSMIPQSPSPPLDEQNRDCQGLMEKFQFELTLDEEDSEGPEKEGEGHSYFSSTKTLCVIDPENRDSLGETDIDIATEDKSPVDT
# How it was run: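 Live HEK293 cells with a modified cyclic nucleotide-gated (CNG) channel report intracellular cAMP via membrane-potential dye fluorescence (ex 535/em 590 nm). Endogenous PDE-IV was targeted. Compounds were tested at up to 22.9 uM final; RO 20-1724 100 uM served as control.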
# [9] = biological target: Guanine nucleotide-binding protein G(i) subunit alpha-1 (Homo sapiens) (UniProt P63096); assay: qHTS Assay for Inhibitors of RGS12 GoLoco Motif Activity (Green Fluorophore) (AID 879); conditions: Galphai1/FITC-RGS12 GoLoco peptide, fluorescence polarization; series mostly up to 57.1 µM;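 further: negative values mean loss of peptide binding seen as reduced polarization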
# Guanine nucleotide-binding protein G(i) subunit alpha-1 (Homo sapiens), sequence (P63096 whole entry, looked up): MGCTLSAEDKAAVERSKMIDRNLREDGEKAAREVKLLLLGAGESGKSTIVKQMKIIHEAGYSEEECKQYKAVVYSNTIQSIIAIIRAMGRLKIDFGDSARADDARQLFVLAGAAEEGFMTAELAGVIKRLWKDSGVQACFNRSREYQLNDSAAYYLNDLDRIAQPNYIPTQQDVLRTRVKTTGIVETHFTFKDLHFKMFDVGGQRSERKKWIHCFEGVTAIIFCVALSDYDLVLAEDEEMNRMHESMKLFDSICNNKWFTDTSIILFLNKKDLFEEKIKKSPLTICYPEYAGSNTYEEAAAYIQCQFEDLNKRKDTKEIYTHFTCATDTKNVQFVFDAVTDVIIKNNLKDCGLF
# How it was run: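 A drop in FITC polarization marked displacement of the FITC-tagged RGS12 GoLoco peptide (10 nM) from Gαi1 (50 nM). Compounds were incubated 10 min at room temperature in Tris pH 7.5 buffer containing 150 mM NaCl, 0.1 mM GDP and 0.05% NP40; unlabeled peptide titration served as control.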
# [10] = biological target: Cytochrome P450 2C19 (Homo sapiens) (UniProt P33261); assay: qHTS Assay for Inhibitors and Substrates of Cytochrome P450 2C19 (AID 899); conditions: recombinant CYP2C19, luciferin-H EGE luminescence; series mostly up to 57.1 µM; further: nearly all actives have a fitted effect of over 60% in size
# How it was run: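 Luminescent read-out of luciferin formed from Luciferin-H EGE (10uM, equal to KM). Enzyme 5nM in 50mM KPO4; compound added, 10 min at 37C, then NADPH regenerating system for 60 min at 37C. Full inhibition defined by 57uM ketoconazole.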
# [11] = biological target: Pyruvate kinase (Leishmania mexicana) (UniProt Q27686); assay: qHTS Validation Assay for Inhibitors of Leishmania Mexicana Pyruvate Kinase (AID 945); conditions: purified L. mexicana pyruvate kinase, enzyme activity, E451W mutant enzyme; series mostly up to 57.5 µM
# Pyruvate kinase (Leishmania mexicana), sequence (Q27686 2-499 E452W): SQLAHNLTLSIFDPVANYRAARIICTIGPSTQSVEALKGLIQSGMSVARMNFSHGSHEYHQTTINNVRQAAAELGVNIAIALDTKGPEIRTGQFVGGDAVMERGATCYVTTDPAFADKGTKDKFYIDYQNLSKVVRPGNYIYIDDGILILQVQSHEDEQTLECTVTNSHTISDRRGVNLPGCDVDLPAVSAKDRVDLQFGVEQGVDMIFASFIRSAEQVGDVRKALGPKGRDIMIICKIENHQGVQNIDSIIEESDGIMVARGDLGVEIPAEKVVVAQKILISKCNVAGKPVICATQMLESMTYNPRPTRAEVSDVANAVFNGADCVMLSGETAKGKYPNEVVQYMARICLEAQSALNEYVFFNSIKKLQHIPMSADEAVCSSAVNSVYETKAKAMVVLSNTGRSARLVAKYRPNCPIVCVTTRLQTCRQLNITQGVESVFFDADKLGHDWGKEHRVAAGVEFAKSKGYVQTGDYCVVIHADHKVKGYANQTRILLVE
# How it was run: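 The enzyme is a highly purified E451W mutant of LmPYK used at 0.2 nM. It converts 0.5 mM PEP and 0.1 mM ADP over 1 h at room temperature; product ATP is quantified by luciferase luminescence relative to DMSO controls.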
# [12] = biological target: Pyruvate kinase PKM (Homo sapiens) (UniProt P14618); assay: qHTS Assay for Activators of Human Muscle Pyruvate Kinase (AID 954; active means well fitted curve in the direction sought with a large enough effect, not every such curve was filed as active); conditions: purified human muscle pyruvate kinase, luciferase-coupled luminescence, 1 h; series mostly up to 57.5 µM
# Pyruvate kinase PKM (Homo sapiens), sequence (P14618 whole entry, looked up): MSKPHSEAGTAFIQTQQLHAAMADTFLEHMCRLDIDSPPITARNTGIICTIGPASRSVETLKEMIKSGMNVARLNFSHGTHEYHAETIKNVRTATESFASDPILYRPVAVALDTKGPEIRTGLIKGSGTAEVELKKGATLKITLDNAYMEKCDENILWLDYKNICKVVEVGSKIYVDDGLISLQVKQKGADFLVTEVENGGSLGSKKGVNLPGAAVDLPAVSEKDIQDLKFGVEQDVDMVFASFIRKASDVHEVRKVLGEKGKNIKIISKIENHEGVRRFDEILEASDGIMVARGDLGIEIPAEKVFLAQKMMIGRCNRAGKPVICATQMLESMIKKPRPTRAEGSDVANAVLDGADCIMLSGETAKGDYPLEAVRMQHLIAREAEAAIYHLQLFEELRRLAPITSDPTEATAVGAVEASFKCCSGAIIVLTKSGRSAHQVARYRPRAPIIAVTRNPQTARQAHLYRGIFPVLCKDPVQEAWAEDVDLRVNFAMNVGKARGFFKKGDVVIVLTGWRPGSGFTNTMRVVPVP
# How it was run: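 Screening used highly purified human pyruvate kinase M2 under submaximal activity, with PEP at its Km and ADP below Km. After an hour at room temperature, ATP was read by luciferase luminescence.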
# [13] = biological target: Alpha-galactosidase A (Homo sapiens) (UniProt P06280); assay: Counterscreen for Glucocerebrosidase Inhibitors: qHTS Assay for Human alpha-Galactosidase at pH 4.5 (AID 992); conditions: purified enzyme, fluorogenic substrate; series mostly up to 76.9 µM
# Alpha-galactosidase A (Homo sapiens), sequence (P06280 whole entry, looked up): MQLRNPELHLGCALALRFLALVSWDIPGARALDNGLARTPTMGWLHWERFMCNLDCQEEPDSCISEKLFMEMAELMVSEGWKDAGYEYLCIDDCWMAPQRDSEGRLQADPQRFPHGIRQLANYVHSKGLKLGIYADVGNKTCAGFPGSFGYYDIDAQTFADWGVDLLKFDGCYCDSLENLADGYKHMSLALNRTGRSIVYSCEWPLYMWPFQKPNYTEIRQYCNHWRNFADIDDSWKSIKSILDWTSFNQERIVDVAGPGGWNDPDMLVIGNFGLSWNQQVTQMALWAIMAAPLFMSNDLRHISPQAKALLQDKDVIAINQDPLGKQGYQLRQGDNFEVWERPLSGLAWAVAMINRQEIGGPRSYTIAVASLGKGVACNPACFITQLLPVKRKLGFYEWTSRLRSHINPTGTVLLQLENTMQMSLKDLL
# How it was run: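 Each compound is preincubated briefly with 2 nM enzyme before substrate addition (80 uM); plates then sit 20 min at ambient temperature, are quenched with 1M NaOH/1M glycine, and read fluorometrically.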
# [14] = biological target: alpha-glucosidase (Oryza sativa, rice) (UniProt Q653V4); assay: Counterscreen for Glucocerebrosidase Inhibitors: qHTS Assay for Rice alpha-Glucosidase at pH 5.0 (AID 997); conditions: rice alpha-glucosidase enzyme activity; series mostly up to 76.9 µM
# How it was run: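 Endpoint fluorogenic assay at pH 5.0: compounds (0.7 nM to 77 uM) titrated against 4 nM rice enzyme and 400 uM 4-MU-alpha-glucoside for 20 min at room temperature; NaOH/glycine stop, read ex 365/em 440 nm, Hill-fitted AC50.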
# [15] = qHTS Assay for Lipid Storage Modulators (AID 1519; calls by dose curve); conditions: Drosophila S3 cells, BODIPY lipid droplet/cell ratio, laser cytometry, cells loaded with oleic acid; for activity change, negative = inhibition: at 57.5 µM (top of the series)
# How it was run: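 Cells seeded at 5,000 per well were treated with compounds over a concentration series and loaded with oleic acid (400 uM, as added). Lipid droplet fluorescence (488 nm excitation, 500-530 nm channel) was read by laser-scanning cytometry and normalized to 20 uM Triacsin C.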
# [16] = biological target: DNA dC->dU-editing enzyme APOBEC-3G (Homo sapiens) (UniProt Q9HC16); assay: qHTS for inhibitors of Vif-A3G interactions: Validation (AID 588379); conditions: Vif-A3G protein interaction assay; series mostly up to 46.1 µM
# DNA dC->dU-editing enzyme APOBEC-3G (Homo sapiens), sequence (Q9HC16 whole entry, looked up): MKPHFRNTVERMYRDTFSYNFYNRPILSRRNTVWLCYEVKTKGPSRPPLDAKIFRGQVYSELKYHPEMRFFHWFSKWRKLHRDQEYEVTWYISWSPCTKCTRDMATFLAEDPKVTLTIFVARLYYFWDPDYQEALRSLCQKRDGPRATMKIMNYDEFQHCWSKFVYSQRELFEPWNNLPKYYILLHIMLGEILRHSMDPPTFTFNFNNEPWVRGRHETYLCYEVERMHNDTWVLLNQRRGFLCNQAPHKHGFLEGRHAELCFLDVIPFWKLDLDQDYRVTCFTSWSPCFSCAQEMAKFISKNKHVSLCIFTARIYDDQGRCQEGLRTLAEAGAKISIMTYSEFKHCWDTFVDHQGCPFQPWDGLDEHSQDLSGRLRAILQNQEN
# How it was run: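 Yellow fluorescence (Ex 488, Em 500-530) of Vif-coexpressing HeLa A3G-eYFP cells, scanned by Acumen cytometer, reports blocked A3G degradation. Cells plated at 700/well overnight at 37 deg C before compound addition, then a further overnight compound incubation at 37 deg C.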
# [17] = test system: Zika virus NS2B-NS3 protease; assay: Primary screen GU AMC qHTS for Zika virus inhibitors (AID 1347154); conditions: Zika NS2B-NS3 unlinked protease, AMC fluorogenic substrate; series mostly up to 54.1 µM; further: nearly all actives have a fitted effect of over 70% in size
# How it was run: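 Unlinked Zika NS2B hydrophilic domain–NS3 protease complex at 25 nM in 10 mM Tris-HCl pH 8.0, 0.01% Tween 20, with an AMC peptide substrate. Fluorescence change (340/450 nm) over 15 min at room temperature, normalized to controls, fitted to 4-parameter Hill.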
# [18] = Primary qHTS for small molecule stabilizers of the endoplasmic reticulum resident proteome: Secreted ER Calcium Modulated Protein (SERCaMP) assay (AID 1508630); conditions: SH-SY5Y GLuc-SERCaMP (Gaussia luciferase released on ER calcium loss) secretion, thapsigargin, luminescence; series mostly up to 38.4 µM; further: potency means the concentration at half of the fitted maximal effect
# How it was run: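 The SH-SY5Y reporter protocol was run at 3 concentrations up to 38.3 uM (primary) or 11 concentrations (follow-up): 16 h compound, 100 nM thapsigargin for 4 h, then extracellular luciferase luminescence.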
# [19] = biological target: Cytochrome P450 3A4 (Homo sapiens) (UniProt P08684); assay: qHTS Assay for Activators of Cytochrome P450 3A4 (AID 885); conditions: recombinant CYP3A4, Luciferin-PPXE luminescence, 60 min; series mostly up to 57.1 µM; further: nearly all actives have a fitted effect of over 65% in size
# How it was run: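 Using 20nM recombinant human CYP3A4 in potassium phosphate (200mM), substrate Luciferin-PPXE at 25uM, luminescent luciferin detection followed a 60-min RT NADPH reaction; data scaled to 57 uM ketoconazole.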
# [20] = biological target: Ubiquitin carboxyl-terminal hydrolase 1 (Homo sapiens) (UniProt O94782); assay: Inhibitors of USP1/UAF1: Pilot qHTS (AID 504865); conditions: purified USP1/UAF1, Ub-rhodamine cleavage fluorescence; series mostly up to 114 µM;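 further: rhodamine fluorescence freed from ubiquitin-rhodamine substrate followed over time; top concentration of the series differs between compounds; nearly all actives have a fitted effect of over 35% in size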
# Ubiquitin carboxyl-terminal hydrolase 1 (Homo sapiens), sequence (O94782 whole entry, looked up): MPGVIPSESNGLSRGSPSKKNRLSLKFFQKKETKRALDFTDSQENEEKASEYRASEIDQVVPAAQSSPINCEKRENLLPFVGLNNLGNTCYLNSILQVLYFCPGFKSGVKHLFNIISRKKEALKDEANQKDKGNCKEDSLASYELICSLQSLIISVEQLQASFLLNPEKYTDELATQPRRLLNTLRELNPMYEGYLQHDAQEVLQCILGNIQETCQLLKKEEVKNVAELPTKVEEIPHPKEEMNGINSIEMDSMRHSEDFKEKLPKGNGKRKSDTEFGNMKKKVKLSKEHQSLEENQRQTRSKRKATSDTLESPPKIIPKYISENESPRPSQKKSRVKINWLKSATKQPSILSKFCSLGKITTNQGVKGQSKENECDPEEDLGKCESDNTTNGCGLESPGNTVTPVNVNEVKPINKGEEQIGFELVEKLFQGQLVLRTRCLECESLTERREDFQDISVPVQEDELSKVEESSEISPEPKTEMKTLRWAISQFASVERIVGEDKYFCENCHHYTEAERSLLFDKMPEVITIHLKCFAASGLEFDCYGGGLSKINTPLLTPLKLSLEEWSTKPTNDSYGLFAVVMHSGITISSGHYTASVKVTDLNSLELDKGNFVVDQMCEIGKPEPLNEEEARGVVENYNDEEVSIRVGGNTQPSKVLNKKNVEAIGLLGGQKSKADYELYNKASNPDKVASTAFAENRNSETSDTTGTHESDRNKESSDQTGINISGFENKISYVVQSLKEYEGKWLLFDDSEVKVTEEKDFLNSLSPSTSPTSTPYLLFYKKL
# How it was run: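 1nM USP1/UAF1 + cpd, 15 min RT; start w/ Ub-Rho 150nM final; kinetic FL 480/540 nm, 6 reads q60 s. Buffer 50mM HEPES pH 7.8, 0.5mM EDTA, 1mM TCEP, 0.01% Tween-20, 0.1 mg/ml BSA.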
# [21] = measured here: cell count channel max response
# [22] = measured here: lipid channel max response
structure (smiles),measurement,setting,value
O=C(O)[C@H]1CCCNC1,"activity change, negative = inhibition",[1],5.2% (inactive)
same,Potency,[2],inactive
same,"activity change, negative = inhibition",[3],2.68% (inactive)
same,"activity, negative = inhibition",[4],-8.68% (inactive)
same,Potency,[5],> 46 µM (inactive)
same,Potency,[6],> 46 µM (inactive)
same,Potency,[7],inactive
same,Potency,[8],inactive
same,outcome,[9],inactive
same,Potency,[10],inactive
same,Potency,[11],inactive
same,outcome,[12],inactive
same,outcome,[13],inactive
same,outcome,[14],inactive
same,"activity change, negative = inhibition",[15],-2.39% (inactive)
same,max response,[15]; [21],-0.0867%
same,max response,[15]; [22],-1.72%
same,Potency,[16],inactive
same,Potency,[17],inactive
same,Potency,[18],inactive
NC(=O)C[C@H](NC(=O)Cc1ccc(O)cc1O)C(=O)O,Potency,[2],inactive
same,Potency,[5],> 46 µM (inactive)
same,Potency,[6],> 46 µM (inactive)
same,Potency,[7],inactive
same,"activity change, negative = inhibition",[15],-1.96% (inactive)
same,max response,[15]; [21],-23.7%
same,max response,[15]; [22],-24%
same,Potency,[16],inactive
same,Potency,[17],inactive
same,Potency,[18],inactive
CC(C)[C@@H]1[C@H]2CC[C@H](C2)[C@H]1N,"activity change, negative = inhibition",[1],17.6% (inactive)
same,Potency,[2],inactive and 31.6 µM (active)
same,"activity change, negative = inhibition",[3],2.88% (inactive)
same,"activity, negative = inhibition",[4],4.64% (inactive)
same,Potency,[5],> 46 µM (inactive)
same,Potency,[6],> 46 µM (inactive)
same,Potency,[7],inactive
same,Potency,[8],inactive
same,Potency,[19],inactive
same,Potency,[10],inactive
same,"activity change, negative = inhibition",[15],-6.29% (inactive)
same,max response,[15]; [21],-11.1%
same,max response,[15]; [22],-17.5%
same,Potency,[16],inactive
same,Potency,[17],inactive
same,Potency,[18],1 µM (active)
C[C@H](NC[C@H](O)CP(=O)(O)Cc1ccccc1)c1ccc(Cl)c(Cl)c1,Potency,[2],inactive
same,Potency,[5],> 46 µM (inactive)
same,Potency,[6],> 46 µM (inactive)
same,Potency,[7],inactive
same,Potency,[8],inactive
same,"activity change, negative = inhibition",[15],2.58% (inactive)
same,max response,[15]; [21],0.952%
same,max response,[15]; [22],5.21%
same,Potency,[20],inactive
same,Potency,[16],inactive
same,Potency,[17],inactive
same,Potency,[18],inactive
N[C@H](C(=O)O)c1ccc(C(=O)O)cc1,Potency,[2],inactive
same,Potency,[5],> 46 µM (inactive)
same,Potency,[6],> 46 µM (inactive)
same,Potency,[7],inactive
same,"activity change, negative = inhibition",[15],-2.07% (inactive)
same,max response,[15]; [21],-4.05%
same,max response,[15]; [22],-7.12%
same,Potency,[20],inactive
same,Potency,[16],inactive
same,Potency,[17],inactive
same,Potency,[18],inactive
N[C@@H](CO)C(=O)O,"activity change, negative = inhibition",[1],6.64% (inactive)
same,Potency,[2],inactive
same,"activity change, negative = inhibition",[3],1.99% (inactive)
same,"activity, negative = inhibition",[4],-12.9% (inactive)
same,Potency,[5],> 46 µM (inactive)
same,Potency,[6],> 46 µM (inactive)
same,Potency,[7],inactive
same,Potency,[8],inactive
same,outcome,[9],inactive
same,Potency,[11],inactive
same,outcome,[12],inactive
same,outcome,[13],inactive
same,outcome,[14],inactive
same,"activity change, negative = inhibition",[15],-1.57% (inactive)
same,max response,[15]; [21],0.892%
same,max response,[15]; [22],-1.78%
same,Potency,[20],inactive
same,Potency,[16],inactive
same,Potency,[17],inactive
same,Potency,[18],inactive
CC(=O)N1CCN(C)CC1,Potency,[2],31.6 µM (active)
same,Potency,[5],> 46 µM (inactive)
same,Potency,[6],> 46 µM (inactive)
same,Potency,[7],inactive
same,Potency,[8],inactive
same,"activity change, negative = inhibition",[15],-3.74% (inactive)
same,max response,[15]; [21],-2.52%
same,max response,[15]; [22],-5.67%
same,Potency,[16],inactive
same,Potency,[17],inactive
same,Potency,[18],inactive
